# Laboratory results published in PubChem BioAssay.
# Unmarked numbers belong to inactive results. Records with an inconclusive call do not appear. Active and inactive are the calls of the source. Rule as the data show it, unless noted: active = fluorescence slope change above about 50%; inconclusive = mostly about 31% to 49%; inactive = weaker than that.
# Key:
# [1] = compounds altering circadian rhythm period length – cell-based, LOPAC library, luminescence reporter (AID 2774; call rule not given here;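 also: values are relative to mean of DMSO wells on each plate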); settings: circadian reporter cells, at 7 µM, actives lie on both sides
# [2] = tested on: Hepatitis C virus NS3 helicase; experiment: blockers of NS3h binding to ssDNA – biochemical, fluorescence polarization, LOPAC1280 library, primary screen (AID 687035; in the data active = inhibition above about 37%); settings: Purified HCV NS3 helicase, Cy5-dT15 ssDNA binding fluorescence polarization; stronger effect = higher value; concentration not given here
# [3] = compounds altering Cy5-DNA-NS3h complex signal – biochemical, LOPAC1280, artefact control for HCV NS3 helicase inhibitor project (AID 687037; call rule not given here); settings: Cy5-DNA-NS3h complex fluorescence interference counterscreen
# [4] = molecular target: ATP-dependent translocase ABCB1 (Homo sapiens) (UniProt P08183); experiment: P-glycoprotein substrate transport blockade – cell-based (AID 377); settings: MDR1-expressing cells, fluorescent substrate accumulation slope; stronger effect = higher value; concentration not given here
# Sequence of ATP-dependent translocase ABCB1 (Homo sapiens) (P08183 whole entry, looked up): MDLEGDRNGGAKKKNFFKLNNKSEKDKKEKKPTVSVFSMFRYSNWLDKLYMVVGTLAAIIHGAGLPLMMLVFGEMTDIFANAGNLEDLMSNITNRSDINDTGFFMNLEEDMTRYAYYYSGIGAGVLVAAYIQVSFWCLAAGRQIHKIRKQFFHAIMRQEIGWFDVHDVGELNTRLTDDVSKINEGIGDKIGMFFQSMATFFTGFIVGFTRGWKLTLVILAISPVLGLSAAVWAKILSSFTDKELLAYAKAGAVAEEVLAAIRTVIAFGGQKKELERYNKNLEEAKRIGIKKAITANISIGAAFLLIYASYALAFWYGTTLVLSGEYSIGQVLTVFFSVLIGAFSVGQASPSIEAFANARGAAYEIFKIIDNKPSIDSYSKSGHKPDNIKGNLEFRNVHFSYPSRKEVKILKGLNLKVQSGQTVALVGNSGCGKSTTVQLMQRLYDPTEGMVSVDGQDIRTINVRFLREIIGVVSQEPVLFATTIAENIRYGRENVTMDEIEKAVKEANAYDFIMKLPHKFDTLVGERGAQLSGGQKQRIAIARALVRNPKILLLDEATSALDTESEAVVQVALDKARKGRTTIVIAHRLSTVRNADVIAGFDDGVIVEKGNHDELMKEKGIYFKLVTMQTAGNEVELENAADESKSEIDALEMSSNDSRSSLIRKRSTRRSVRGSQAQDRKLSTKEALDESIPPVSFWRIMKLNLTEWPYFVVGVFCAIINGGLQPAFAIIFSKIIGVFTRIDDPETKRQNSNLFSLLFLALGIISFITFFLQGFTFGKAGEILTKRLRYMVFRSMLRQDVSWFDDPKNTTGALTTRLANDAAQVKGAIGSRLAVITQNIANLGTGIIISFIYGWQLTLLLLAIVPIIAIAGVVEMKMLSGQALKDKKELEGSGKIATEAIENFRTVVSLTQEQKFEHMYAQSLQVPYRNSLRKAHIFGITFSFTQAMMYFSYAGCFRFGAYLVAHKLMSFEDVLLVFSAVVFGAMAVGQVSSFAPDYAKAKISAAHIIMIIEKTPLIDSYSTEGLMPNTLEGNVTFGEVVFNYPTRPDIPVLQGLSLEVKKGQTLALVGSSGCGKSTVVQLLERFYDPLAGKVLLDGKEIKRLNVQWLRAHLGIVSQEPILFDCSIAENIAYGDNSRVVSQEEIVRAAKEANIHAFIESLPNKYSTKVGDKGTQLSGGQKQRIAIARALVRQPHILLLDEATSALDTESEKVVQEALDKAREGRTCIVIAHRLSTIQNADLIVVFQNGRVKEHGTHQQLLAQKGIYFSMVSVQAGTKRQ
smiles,measurement,setting,value
CC(C)NC[C@@H](O)c1ccc(O)c(O)c1,period change,[1],-0.08 h
same,inhibition,[2],-5%
same,fluorescence ratio (interference),[3],0.9
CN1[C@@H](C[C@H](O)c2ccccc2)CCC[C@H]1CC(=O)c1ccccc1,fluorescence slope change,[4],26.3%
CNCCC=C1c2ccccc2C=Cc2ccccc21,fluorescence slope change,[4],58% (active)
O=C1OC(CN2CCOCC2)CN1N=Cc1ccc([N+](=O)[O-])o1 (stereo unspecified),fluorescence slope change,[4],11.7%
O=C1OC(C(O)CO)C(O)=C1O (stereo unspecified),fluorescence slope change,[4],10.1%
CNc1ncnc2c1ncn2[C@@H]1O[C@H](CO)[C@@H](O)[C@H]1O,fluorescence slope change,[4],64.6% (active)
CCCCC[C@H](O)/C=C/[C@@H]1[C@@H](C/C=C\CCCC(=O)O)[C@@H](O)C[C@H]1O (tested in a mixture with another compound),fluorescence slope change,[4],101% (active)
Nc1nc(=S)c2ncn([C@@H]3O[C@H](CO)[C@@H](O)[C@H]3O)c2[nH]1,fluorescence slope change,[4],59.6% (active)
c1ccc(CNc2ncnc3nc[nH]c23)cc1,fluorescence slope change,[4],11.7%
